Test results published in paper PMC10726135, “HNF4α isoforms regulate the circadian balance between carbohydrate and lipid metabolism in the liver”.
Over roughly 18,000 sequences, “log2 normalized intensity” has its median near 0.39; the highest 2% begin near 6.6. The full list was thinned out, with the highest values kept by preference.

The sequences below were run against T1, HNF4alpha2 (COS-7 nuclear extract) (Homo sapiens, UniProt P41235 1-474) (assay: protein-binding microarray; COS-7 nuclear extract on double-stranded Agilent 4x180k PBM; binding buffer, salt, pH and temperature not given in the material; high values mean tight binding). Conditions: chain copies: 2; label: 3' end of strand 1 on the slide; dsDNA, one strand shown.
T1 sequence: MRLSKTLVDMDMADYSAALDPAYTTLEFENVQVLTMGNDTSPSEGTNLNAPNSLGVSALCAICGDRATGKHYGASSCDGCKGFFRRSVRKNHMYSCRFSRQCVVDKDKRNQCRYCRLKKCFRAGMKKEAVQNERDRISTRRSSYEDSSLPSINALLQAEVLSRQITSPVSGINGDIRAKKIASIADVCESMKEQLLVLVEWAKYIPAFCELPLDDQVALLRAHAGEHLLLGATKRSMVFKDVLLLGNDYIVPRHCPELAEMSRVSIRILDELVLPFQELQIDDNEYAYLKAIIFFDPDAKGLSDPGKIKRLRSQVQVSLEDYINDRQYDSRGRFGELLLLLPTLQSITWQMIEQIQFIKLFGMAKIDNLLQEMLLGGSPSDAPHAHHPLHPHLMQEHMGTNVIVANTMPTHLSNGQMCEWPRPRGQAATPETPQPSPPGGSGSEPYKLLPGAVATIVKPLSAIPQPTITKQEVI
Procedure, shortened: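 A custom Agilent SurePrint G3 4x180k array, spotted in quadruplicate with ~44,000 test sequences as ~60-nt oligonucleotides made double-stranded, was incubated with nuclear extracts. The extracts came from COS-7 cells transiently transfected by CaPO4 with a human HNF4α isoform expression vector. Bound HNF4α was imaged on an Agilent G2565CA scanner at 2-µm resolution, and the binding signal was taken as Agilent software's background-corrected, normalized gProcessedSignal.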

Row | Sequence | binding signal [log2 normalized intensity]
1 | GTGATGACCCCATACTTCAGCAATTTCTTAGCCTAGGGAGATTAGAGTATCGGTCGA | 1.12
2 | GAGACCCATTTTGGACTTTGACCTCCAAAAGCCTAGGGAGATTAGAGTATCGGTCGA | 10.7
3 | CTCCTGGACTTTGGTCTCATGGGCCTAAACGCCTAGGGAGATTAGAGTATCGGTCGA | 4.65
4 | ACCCCACGGACTTAAATTGTGCTGTGTCAGGCCTAGGGAGATTAGAGTATCGGTCGA | 1.49
5 | GAGGTGGGCCCAGGGTTCTCTGTGACCTTTGCCTAGGGAGATTAGAGTATCGGTCGA | 6.79
6 | AATATTCTGGCTTCTCGTGAGTATTTTTTCGCCTAGGGAGATTAGAGTATCGGTCGA | 0.954
7 | CCAAACAGAACAAAGTCCAGTAAGGACAGTGCCTAGGGAGATTAGAGTATCGGTCGA | 2.51
8 | TAAAACTGCAGATTGACTCAGGCATTCTGAGCCTAGGGAGATTAGAGTATCGGTCGA | -0.529
9 | TGTCCAGCACACCTTTTTTTCATGCAAATTGCCTAGGGAGATTAGAGTATCGGTCGA | 0.631
10 | CCCTGCAGTCCTCTGCTTATCTGGCCTGCTGCCTAGGGAGATTAGAGTATCGGTCGA | -0.935
11 | AGTGGAATGTGCCCTTTGACCTCTCTCTCCGCCTAGGGAGATTAGAGTATCGGTCGA | 7.71
12 | CAGTGGGGGGGGGGGGGGGGGTGTGTCTGTGCCTAGGGAGATTAGAGTATCGGTCGA | 1.34
13 | CCTTGCCCCACCCCCCACCCCAGAAGTATGGCCTAGGGAGATTAGAGTATCGGTCGA | 6.2
14 | CCGCGACAAGCGTCGCTGAGTGGAGGCCCAGCCTAGGGAGATTAGAGTATCGGTCGA | -0.847
15 | TCACAAAGGGCTGAGGTTAAAGTCCACATTGCCTAGGGAGATTAGAGTATCGGTCGA | 7.04
16 | TGTACAGGACCATGTTCTCCTAAAGTGACTGCCTAGGGAGATTAGAGTATCGGTCGA | -0.786
17 | AGTCTGATTCTAGGGCCCATGCCCTTAGCCGCCTAGGGAGATTAGAGTATCGGTCGA | 0.883
18 | CAATGACCTTTGACCCTTCTCTGGGAGAAAGCCTAGGGAGATTAGAGTATCGGTCGA | 8.21
19 | GATGGAGATCATCCTGCAGTTCCTGATCTTGCCTAGGGAGATTAGAGTATCGGTCGA | -0.826
20 | ACAGCTAGTCTAGACTTTGCTTTCTTGGAGGCCTAGGGAGATTAGAGTATCGGTCGA | 1.24
21 | CGCTCCCCGACCTCCTGCTGCAGCTCTGGGGCCTAGGGAGATTAGAGTATCGGTCGA | 0.0682
22 | AATTTTCTCTGTATACTTGTCTTATCAGCAGCCTAGGGAGATTAGAGTATCGGTCGA | 0.598

Row | Sequence | binding signal [log2 normalized intensity]
23 | ATCTGGTGGTGGTTCTTGTTTCATTGCACAGCCTAGGGAGATTAGAGTATCGGTCGA | 1.84
24 | GAAATGGTGGACTTTGTAGCTCAAACAGTCGCCTAGGGAGATTAGAGTATCGGTCGA | 3.13
25 | AGGCCAAACAAAAATATGGACTTTGGAATTGCCTAGGGAGATTAGAGTATCGGTCGA | 7.99
26 | GGGCCCTGACCTCAAGTGACCTTTGACCTCGCCTAGGGAGATTAGAGTATCGGTCGA | 12.1
27 | AAAGAGATTGGACTTTGGCCTGTGAATCCAGCCTAGGGAGATTAGAGTATCGGTCGA | 8.37
28 | GACCTGTCTTCCTGGTGACCTTTGTTTGGTGCCTAGGGAGATTAGAGTATCGGTCGA | 4.94
29 | CTACAGGTATGCCTTTGAAGAGTACAGCCTGCCTAGGGAGATTAGAGTATCGGTCGA | -0.571
30 | TTTCATTCCACTGACTTGCAACCTTTGCCCGCCTAGGGAGATTAGAGTATCGGTCGA | 6.76
31 | TAGACTTTGGACCTGGCCTGCGGGGTCAGGGCCTAGGGAGATTAGAGTATCGGTCGA | 5.39
32 | ATATTTTCTTTGTGCTATTTTTGGCTTGGTGCCTAGGGAGATTAGAGTATCGGTCGA | 2.13
33 | CCTAAATCTAAGCTGGACTTTGAACTTCATGCCTAGGGAGATTAGAGTATCGGTCGA | 8.99
34 | CTTTGAGAAAGCAAAGTCCCTGGGGACAGGGCCTAGGGAGATTAGAGTATCGGTCGA | -0.0595
35 | CATTGGACCCTCCCAGCCAAACCCCACTCCGCCTAGGGAGATTAGAGTATCGGTCGA | 5.01
36 | CGCTCCCCTCCCCCACCCGCGGTCCGTCCCGCCTAGGGAGATTAGAGTATCGGTCGA | 5.86
37 | GGGGGTAAAGTGGATTGCTGGCCTTTTATCGCCTAGGGAGATTAGAGTATCGGTCGA | 0.814
38 | GTTTAACTGACCCAGGGAGAAAGGTCAGGGGCCTAGGGAGATTAGAGTATCGGTCGA | 2.86
39 | AAGTGTGGTCAAGGGTCAGTTTCTGAGAGTGCCTAGGGAGATTAGAGTATCGGTCGA | 3.65
40 | ACTCCTTTGCTTATCTGATAAGTCCATACCGCCTAGGGAGATTAGAGTATCGGTCGA | 1.53
41 | AGTGGACTTTGACCTTGTTTTCAATGACTAGCCTAGGGAGATTAGAGTATCGGTCGA | 7.31
42 | AGGCCCCAGCCACGCCCTCTAACCCAGGTTGCCTAGGGAGATTAGAGTATCGGTCGA | 3.08
43 | CACCTTTTTTGGCCTTTACCCCTTGAGTTTGCCTAGGGAGATTAGAGTATCGGTCGA | 3.93
